Pf growth 48h = P. falciparum growth inhibition at 48 hours (one generation); Potency, µM (titrated, usually from 28.7 µM), actives largely listed as inhibitors; P. falciparum luciferase growth in erythrocytes, 48 h; 310,000 compounds, 5.9% hits
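Compounds are pin-transferred into medium, infected erythrocytes (2% hematocrit, 0.1% parasitemia final) are added, and plates sit one parasite generation at 37 C in 5% CO2. Detection reagent is then added and luminescence measured.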
LmPK inhibitor = inhibitors of Leishmania mexicana pyruvate kinase. AID 1721. 290,000 compounds, 0.37% hits. purified LmPK, Kinase-Glo ATP luminescence, 1 h. Potency, µM (series often up to 57.5 µM), hits mostly inhibitors
Target sequence (Q27686 whole entry, looked up): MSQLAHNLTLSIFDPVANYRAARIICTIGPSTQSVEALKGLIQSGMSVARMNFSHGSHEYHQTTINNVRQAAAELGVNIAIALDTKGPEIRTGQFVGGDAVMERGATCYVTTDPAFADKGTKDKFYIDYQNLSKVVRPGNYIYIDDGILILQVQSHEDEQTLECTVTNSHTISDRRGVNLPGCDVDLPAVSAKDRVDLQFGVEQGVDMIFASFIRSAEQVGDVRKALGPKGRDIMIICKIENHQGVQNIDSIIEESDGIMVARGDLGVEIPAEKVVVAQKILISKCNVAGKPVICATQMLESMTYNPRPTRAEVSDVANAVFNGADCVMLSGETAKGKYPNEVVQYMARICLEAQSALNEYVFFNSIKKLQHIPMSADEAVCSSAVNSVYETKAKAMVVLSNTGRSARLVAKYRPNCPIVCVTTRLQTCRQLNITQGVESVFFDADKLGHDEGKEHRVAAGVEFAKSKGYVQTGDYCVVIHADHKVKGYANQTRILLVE
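0.1 nM LmPK, 0.5 mM PEP, 0.1 mM ADP; 50 mM imidazole pH 7.2, 7 mM MgCl2, 50 mM KCl; 1 h RT. Kinase-Glo luminescence readout, normalized to no-enzyme (full inhibition) and uninhibited wells.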
Shiga toxin inh = inhibitors of Shiga toxin in Vero cells; Vero cells, Shiga toxin protein synthesis inhibition reporter; inhibition, % at 38.7 µM; 290,000 compounds, 9.2% hits; in the data active means inhibition mostly above about 28%, no sharp cut-off; inactive means mostly below about 43%
Cycloheximide cs = affects cycloheximide protein synthesis inhibition readout, counter-screen | 300,000 compounds, 12% hits | cell reporter, cycloheximide protein synthesis inhibition counterscreen | max response, %; in the data active means max response mostly above about 13%, no sharp cut-off; inactive means mostly below about 14%; further: read at 38.3 µM for the half of the compounds with a filed dose
Pf growth 96h = P. falciparum growth inhibition at 96 hours. P. falciparum luciferase reporter growth, 96 h. Potency, µM (doses to about 28.7 µM), usual class: inhibitors. 320,000 compounds, 6.9% hits
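Two parasite generations (96 h, 37 C, 5% CO2) of compound exposure in infected erythrocytes (0.05% parasitemia, 2% hematocrit). Luciferase-reporter P. falciparum; decreased luminescence indicates inhibited growth, aimed at apicoplast-acting delayed death.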
Numbers stand for hits; . = inactive; ? = inconclusive; / = no result shown; [ ] = remark or other dose. A selection: hits, their analogues and other compounds. The true share with any hit is near 22%. Unless noted, the call rests on the fitted dose curve; in most records, active means well fitted inhibition curve with a large enough effect; inconclusive means small, poorly fitted or top-dose-only effect, or another doubt; inactive means no such curve, though single readings can be large or run the other way.

SMILES	Pf growth 48h	LmPK inhibitor	Shiga toxin inh	Cycloheximide cs	Pf growth 96h
COc1ccc(Nc2oc(-c3ccccc3F)nc2C#N)cc1	.	.	47	34	.
CCOc1ccc(CNC(=O)c2ccc(Sc3ccc(C)cc3)c(NC(C)=O)c2)cc1OC	.	.	.	.	12µM
Cc1ccc(NC(=O)C2(c3cccs3)CCOCC2)cc1C	.	.	.	.	?
CCCc1nc2c(C)ccc(C)c2c(N)c1CC	13.1µM	.	.	.	9.28µM
Fc1ccc(CSc2nc3ncccc3[nH]2)cc1	?	.	71	30	/
CC(C)Cn1c(=O)c2c(nc3n2CC(C)CN3Cc2ccccc2)n(C)c1=O (configuration not stated)	?	.	.	.	?
Cc1ccc(-c2ccc(=O)[nH]n2)cc1	.	.	.	.	.
COc1cc(NC(=O)CSc2nnnn2C2CCCC2)cc(OC)c1	.	.	.	.	.
CC(C)(C)c1ccc(S(=O)(=O)N2CCCCC2)cc1	?	.	.	.	12µM
Fc1ccc(N/N=C2/CC(c3ccccc3)Oc3ccccc32)c(F)c1 (configuration not stated)	?	.	52	26	?
CCCCN(C(=O)c1cc(-c2ccc(F)cc2)nc2ccccc12)c1c(N)n(CCCC)c(=O)[nH]c1=O	?	/	/	/	7.4µM
O=C(Nc1ccc(-c2cn3ccccc3n2)cc1)c1cccs1	.	.	54	33	.
CCOC(=O)C(C)(C)N(Cc1ccccc1C)S(=O)(=O)c1ccc(Cl)c([N+](=O)[O-])c1	?	.	.	.	2.6µM
N#CC1=C(N)SC(N)=C(C#N)C1c1ccc([N+](=O)[O-])cc1	?	.	.	.	?
Cc1ccc2oc(=O)c3cc(C(=O)NCCN4CCN(C)CC4)sc3c2c1	.	.	.	.	.
Cc1n(CC(O)COCc2ccccc2)c2ccccc2[n+]1C (configuration not stated)	9.3µM	.	.	.	3.3µM
CCCn1c(SCC(=O)Nc2cccc(C(=O)OC)c2)nnc1-c1cccnc1	.	.	.	.	10µM
Cc1nc(NCCc2ccc(F)cc2)c2nnn(Cc3ccccc3)c2n1	.	.	.	.	?
CC(Cc1cccs1)NC(=O)Nc1ccc(Cl)cc1 (configuration not stated)	.	.	88	29	/
C/C(=N\NC(=S)Nc1ccc(F)cc1)c1ccc2c(c1)OCCO2	?	.	65.6	28.0	?
CCCn1c(=N)c(S(=O)(=O)c2ccccc2)cc2c(=O)n3cccc(C)c3nc21	.	.	.	.	.
Cc1cccc2nc(-c3ccco3)c(Nc3ccc4c(c3)OCCO4)n12	?	.	.	.	?
CCOC(=O)c1c(CN2CCCCC2)n(C)c2cc(Br)c(O)cc12	/	.	.	.	/
CC(C)(C)c1cc(C(=O)Nc2cccc3ccccc23)ccn1	.	.	.	.	?
c1ccc2c(c1)OCCOCCOCCOCCOc1ccccc1OCCOCCOCCO2	.	.	.	.	12µM
SMILES	Pf growth 48h	LmPK inhibitor	Shiga toxin inh	Cycloheximide cs	Pf growth 96h
CCn1c(C)c(C)c2cc(C(=O)NC3CCCCCC3)ccc21	?	.	.	.	.
O=C(Nc1nc2c(s1)CN(Cc1ccccc1)CC2)C1CCC1	.[5.75 µM]	.	74	31	.
CC(Cc1ccccc1)NCc1ccccc1O (configuration not stated)	?	.	.	.	?
CCc1ccc(C(=O)NNc2ccc(F)cc2)cc1	.	.	41	.	.
Cn1c(SCC(=O)N2CCN(c3cccc(Cl)c3)CC2)nnc1-c1ccncc1	.	.	.	.	?
Cc1nc(-c2cccc(Cl)c2)n[nH]1	.	.	104.4	23.0	.
O=C(N/N=C/c1ccc(N2CCOCC2)s1)c1ccccc1Cl	.	.	109	34	?
CCCSc1nc2cc(C)c(C)cc2n1CC(O)CO (configuration not stated)	.	.	78.1	21.4	.
COc1cccc(/C=C2/C(=O)NN(c3ccc(C)c(C)c3)C2=O)c1	?	.	.	8.5	.
COc1ccccc1NC(=O)C1CCCN(S(=O)(=O)c2ccccc2)C1 (configuration not stated)	.	.	.	.	?
Cc1cc(C)nc(SCC(=O)c2ccc(O)c(O)c2)n1	?	.	.	.	.
CC1(C)CC(=O)C(C(C2=C(O)CC(C)(C)CC2=O)c2ccc(Br)s2)C(=O)C1 (configuration not stated)	?	.	.	.	?
O=c1[nH]c(/C=C/c2cccc3ccccc23)nc2ccccc12	?	.	.	.	.
Cc1c(Cl)cccc1NC(=O)Nc1ccccc1C(N)=O	.	.	.	.	?
CCOc1cc(C2C3=C(CC(C)(C)CC3=O)Nc3n[nH]c(C)c32)ccc1O (configuration not stated)	.	.	.	.	.
CC1CCc2cc(F)ccc2N1S(=O)(=O)c1ccc(Cl)nc1 (configuration not stated)	?	.	.	.	?
O=C(NC(=S)NCc1ccc(F)cc1)c1ccccc1	.	.	.	.	.
N/C(=N\OC(=O)c1cccc(F)c1)c1ccccc1	.	16µM	93	88	?
Cc1nc(-c2ccncc2)nc(NCCNc2ccc(C(F)(F)F)cn2)c1Cl	3.7µM	.	.	.	2.33µM
CCOc1ccc(NC(=O)N2CCN(Cc3ccc4c(c3)OCO4)CC2)cc1	.	.	.	.	.
O=C(Nc1ccccc1C(=O)NC1CC1)c1ccccc1	.	/	/	/	.
COc1c(O)cc2oc(-c3ccc(O)cc3)cc(=O)c2c1O	.	.	51	13	.
CC1SC(C)C(=O)N(CC(=O)NC2CCCCC2)C1=O (configuration not stated)	.	.	.	.	.
Cc1ccc(C)c(NC(=O)COC(=O)CNC(=O)C2CCCCC2)c1	.	/	/	/	.
Cc1ccc[n+](C(C)C(=O)c2ccc(-c3ccccc3)cc2)c1 (configuration not stated)	?	.	.	.	?
SMILES	Pf growth 48h	LmPK inhibitor	Shiga toxin inh	Cycloheximide cs	Pf growth 96h
COCCN(C(=O)CSCc1ccccc1)c1c(N)n(Cc2ccccc2)c(=O)[nH]c1=O	.	.	.	.	.
CC(=O)Nc1ccc(Nc2cc(C)nc3c(-c4ccccc4)cnn23)cc1	.	.	71	34	.
CCC1(c2ccccc2)NC(=O)N(CC(=O)Nc2ccccc2N2CCCC2)C1=O (configuration not stated)	.	/	/	/	.
CCCCCC(=O)N1CC2(CC(c3cccc(NC(=O)COc4ccc(Cl)cc4)c3)=NO2)C[C@@H]1C(N)=O (some centres not stated)	10µM	.	.	.	13µM
CN(C)c1cccc(C(=O)NCCCSc2ccccc2)c1	.	.	47	37	.
CCOC(=O)c1ccc(NC(=O)NCc2ccccn2)cc1	.	.	.	.	.

Assay outcomes deposited in PubChem BioAssay by National Center for Advancing Translational Sciences (NCATS).
